# Compound activity as filed in PubChem.
# HCV inhibitor – qHTS Assay for Inhibitors of Hepatitis C Virus (HCV) | Potency, µM (series often up to 41.8 µM), without a hit: at the highest dose activity change, negative = inhibition, actives largely listed as inhibitors | 3.4% of 340,000 active | AID 651820, 2012 | Huh7.5.1 HCVcc-Cre infection, luciferase reporter, 44 h; active = well fitted inhibition curve with a large enough effect; inconclusive = small, poorly fitted or top-dose-only effect, or another doubt; inactive = no such curve, though single readings can be large or run the other way; also: potency is read from the fitted curve at half-maximal effect
#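 Seed cells (1,000/well) for 4 h; treat with compound and infect with HCVcc-Cre, moi about 0.5. Incubate 44 h, then detect luciferase activity.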
# LASV entry inh – qHTS for Inhibitors of binding or entry into cells for Lassa Virus; Lassa virus pseudotype entry inhibition, cell reporter; Potency, µM (titrated, usually from 37.9 µM), without a hit: at the highest dose activity change, negative = inhibition, usual class: inhibitors; 1.2% of 300,000 active; AID 540256, 2011; calls by dose curve; tested in HEK293 cells; also: potency is read from the fitted curve at half-maximal effect; nearly all actives have a fitted effect of over 50% in size
# FMDV antiviral – High Throughput Screening for Foot and Mouth Disease Virus Antivirals; FMDV antiviral cell-based qHTS; Potency, µM (doses to about 57.9 µM), for the others: at the top dose activity change, negative = inhibition, actives largely listed as inhibitors; 1.2% of 410,000 active; calls by dose curve; tested in HEK293T cells; also: read-out not given here; potency is read from the fitted curve at half-maximal effect; nearly all actives have a fitted effect of over 45% in size
# Marburg entry inh – qHTS for inhibitors of binding or entry into cells for Marburg Virus | Potency, µM (titrated, usually from 37.8 µM), inactives show top-dose activity change, negative = inhibition, hits mostly inhibitors | AID 540276, 2011 | Marburg virus pseudotyped entry inhibition, cell reporter | 1.8% of 300,000 active; calls by dose curve; tested in HEK293 cells; also: potency is read from the fitted curve at half-maximal effect
# HCMV antiviral – qHTS Assay for inhibitors of the human cytomegalovirus (HCMV); HFF cells, HCMV-luciferase reporter, 72 h; stronger effect = lower value; activity change, negative = inhibition, % at 57.5 µM; 4.5% of 410,000 active; in the data active = activity change below about -60%; inconclusive = no clear call, values can overlap the other calls; inactive = above about -39%
#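 Steps: HFFs plated, 16 h 37C; compounds added; HCMV-luciferase added to MOI 1 PFU/cell; 72 h 37C; OneGlo reagent, 5 min room temperature; luminescence read, normalized to controls.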
# * hit, by the source's call; ? = inconclusive; . = no result shown; [ ] = remark or other dose. Compounds with a hit are over-represented: about 7.9% of the library has one in this group of screens. % is scaled to controls: 0 for no effect and ±100 for the full control effect.
SMILES,HCV inhibitor,LASV entry inh,FMDV antiviral,Marburg entry inh,HCMV antiviral
CCOC(=O)c1c(C)n(-c2ccc(C)cc2)c2ccc(OCC(O)CNCCCO)cc12 (stereo not given),?,?,-26.8%,?,-75.3*
CC(Sc1nnnn1C)C(=O)Nc1ccc2c(c1)OCCO2 (stereo not given),16.7%,?,56.6%,1.0%[46.1 µM],42.0
CCOC(=O)Nc1ccc2c(c1)Cc1cc([N+](=O)[O-])ccc1-2,?,?,44.6%,3.0%,-90.0*
Cc1nc(C)c(-c2ccc(SCc3ccc(Cl)cc3)nn2)s1,?,.,-8.5%,.,-26.6
Cc1ccc(OCc2cc(C(=O)N(C)CCc3ccccn3)no2)cn1,-5.5%,.,-19.6%,.,-62.9*
COc1cc(/C=C2\CCc3ccccc3C2=O)cc(OC)c1OC,?,?,-27.1%,?,-74.3*
Cc1ccc(C(=O)N2CCCC(N3CCN(c4ccccc4C)CC3)C2)c(=O)[nH]1 (stereo not given),13.6%,.,-3.3%,.,-69.7*
CCOC(=O)c1c(C)[nH]c(C(=O)N/N=C/c2ccc(Br)cc2)c1C,?,?,-19.1%,2.82µM*,-77.1*
CCCOc1ccc(C2c3c(-c4ccccc4O)n[nH]c3C(=O)N2Cc2ccncc2)cc1OCC (stereo not given),.,?,-18.4%,13.4%[46.1 µM],16.9
Cc1ccc(SCCN2CCN(CCc3ccccc3)CCC2=O)cc1,2.24µM*,.,-5.2%,.,17.0
COc1ccc(/C=N/Nc2nnc(-c3ccccc3)c(=O)[nH]2)cc1,5.6%,?,6.1%,1.8%,-99.6*
COc1ccc2c(c1)C1=C(CC2)C(c2ccc(C)cc2)NC(=S)N1 (stereo not given),11.2µM*,.,-0.6%,.,?
CCOC(=O)c1ccc(NC(=O)CCCn2nc(C)c3sc4ccccc4c3c2=O)cc1,.,20.7%[46.1 µM],-11.9%,1.8%[46.1 µM],-3.8
COCCNC(=O)c1cc2cc3ccc(OC)cc3nc2o1,8.7%,.,27.9%,.,20.6
Oc1ccc(Nc2ccnc3cc(Cl)ccc23)cc1,-1.5%,-12.4%[46.1 µM],23.8%,?,-11.7
CCCCc1c(-c2ccccc2)ncn1CCc1ccccc1OC,.,.,25.1µM*,.,-75.2*
CCn1nc(C)c(NC(=O)/C=C/c2ccc(OC)c(COc3ccc(Cl)cc3Br)c2)c1C,?,?,0.0%,?,-63.9*
CN(C)c1oc(-c2ccccc2Cl)nc1C#N,25.1µM*,5.1%,14.0%,-4.4%,-28.8
COc1ccc(/C=C/c2nc(S(=O)(=O)c3ccccc3)c(N(C)C)o2)cc1,22.4µM*,.,-16.5%,.,-9.5
COc1cc(NC(=O)CN2C(=O)CCc3cc(Br)ccc32)cc(OC)c1OC,.,18.8%[46.1 µM],-13.8%,.,7.5
OC(Cc1ccnc2ccccc12)C(Cl)(Cl)Cl (stereo not given),11.2µM*,?,?,?,-80.2*
CCC(=O)N1CCc2cc(S(=O)(=O)Nc3ccc4c(c3)OCCO4)ccc21,2.82µM*,-13.2%,-13.3%,7.94µM*,-86.5*
COc1cccc(-n2nc(C#N)c(Cl)cc2=O)c1,?,?,11.2µM*,?,-96.3*
COc1ccc(-c2cnc(C)o2)cc1S(=O)(=O)Nc1c(C)cc(C)cc1C,.,-21.6%[46.1 µM],29.1%,.,-4.6
Cc1cccc(NC(=O)C(=O)NCCc2csc(-c3ccc(F)cc3)n2)c1C,.,11.9%[46.1 µM],-17.6%,.,-2.8
CN(C)CCNc1cccc2sc3ccc(O)cc3c(=O)c12,.,.,-15.7%,.,-3.6
COc1ccc(NC(=O)CN2CCN(Cc3ccccc3Cl)S2(=O)=O)cc1Cl,.,-2.2%[46.1 µM],-10.5%,-19.2%[46.1 µM],?
COc1ccc2ccccc2c1CN1CCN(Cc2ccccc2)CC1,-11.9%,?,.,?,-74.7*
Cc1nc2ccc(S(=O)(=O)N(C)CC(=O)Nc3ccc(C(C)C)cc3)cc2s1,.,-0.4%[46.1 µM],-1.7%,-6.8%[46.1 µM],-60.4*
O=C(c1cnn2c(C(F)F)cc(-c3ccccc3)nc12)N1CCN(Cc2ccc3c(c2)OCO3)CC1,11.2µM*,-28.5%,28.2µM*,?,-25.1
